High-throughput results as filed in PubChem.
In the library only some 2.3% were active in any assay of this set; here they are far more common.
CHT inh = human CHT choline transport inhibition; Q9GZV3; CHT-expressing cells, membrane potential dye, choline response; active compounds read low; AID 488975; B-score at 10 µM; actives 0.86% (n = 310,000);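 active = B-score over 3 SD under the library average, and starting fluorescence ratio not unusually high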;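 also: choline stimulus applied at its EC90 after an EC20 pre-addition; B-score computed on integrated fluorescence ratio after choline addition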
ANO1 block = inhibitors of mouse TMEM16A calcium-activated chloride channel; HEK293 TMEM16A/YFP iodide influx fluorescence, ionomycin; normalized B-score (activity score, 25-100; higher = stronger inhibition) at 10 µM; actives 1.2% (n = 310,000); AID 588511;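 active = ratio plate-corrected score three or more library SD toward inhibition, starting fluorescence score within five deviations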;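 also: score derived from kinetic fluorescence span divided by baseline fluorescence per well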
CHT allo act = allosteric activators of human choline transporter CHT | B-score at 10 µM | CHT-expressing cells, membrane potential dye, choline EC20; active compounds read high; LV-AA mutant CHT in HEK293 cells | actives 0.49% (n = 310,000);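 active = initial fluorescence not abnormally high and integrated response B-score, plate-corrected, over 3 SD above library mean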
ANO1 activ = activators or potentiators of mouse TMEM16A chloride channel; HEK293 TMEM16A/YFP-H148Q/I152L, iodide quench fluorescence; active compounds read low; B-score at 10 µM; actives 0.3% (n = 340,000); AID 623877;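 active = fluorescence-ratio B-score plate-corrected deviation score at least 3 library SD below zero, with starting fluorescence score within 5 deviations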;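 also: channel opened by trigger with iodide after compound preincubation; score built on the fluorescence ratio of max minus min over baseline; more negative score means more quench and so TMEM16A activation or potentiation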
CHT inh conf = confirmation of human choline transporter CHT inhibitors; CHT activity remaining % of control (active compounds read low), % at 10 µM; CHT-expressing cells, choline membrane potential dye; LV-to-AA substituted CHT, HEK293 cells; shares compounds with CHT inh; actives 70% (n = 2,400);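 active = choline transporter activity left, mean of duplicates at 10 µM, below buffer-only control mean minus 3 SD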;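 also: depolarization triggered by choline at its EC90 following an EC20 pre-addition; 0% = hemicholinium-3 full block and 100% = buffer-only control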
HEK293 CHT ctr = activity in parental HEK293 cells lacking CHT. shares compounds with CHT inh. membrane potential dye, choline response; active = decrease or increase beyond buffer ±3SD. membrane potential ratio readout (active if shifted either direction beyond buffer ±3SD; no single direction) at 10 µM. actives 4% (n = 2,400). AID 493222;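 also: parental cells lack the transporter so any hit is non-specific; ratio is peak minus trough fluorescence over baseline after EC90 choline challenge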
An asterisk follows results filed as active; i = inactive; x = no result given.

SMILES	CHT inh	ANO1 block	CHT allo act	ANO1 activ	CHT inh conf	HEK293 CHT ctr
Cc1ccc(C(=O)O)cc1NC(=S)NC(=O)c1ccc(COc2ccccc2)cc1	-6.54*	25*	i	i	47.8%*	i
Cc1ccc(S(=O)(=O)NCCC(=O)NC(C)CCc2ccccc2)cc1 (centres undefined)	-5.05*	i	i	i	49.6%*	i
CCc1ccc(/C=C/c2c([N+](=O)[O-])c(=O)n(C)c(=O)n2C)cc1	i	i	i	i	x	x
COc1ccccc1NC(=O)C1CCCN(c2ncnc3c2nc2n3CCCCC2)C1 (centres undefined)	-6.8*	i	i	i	5.7%*	i
Cc1cc(C(=O)COC(=O)c2cccc(NS(C)(=O)=O)c2)c(C)n1CC1CCCO1 (centres undefined)	x	x	x	i	x	x
COc1ccc(CN(C)C(=O)CNC(=O)c2ccc3ccccc3c2)c(OC)c1	i	i	i	i	x	x
COCCNC(=S)N1CCN(c2nc(-c3ccc(Cl)cc3)cs2)CC1	-7.48*	i	i	i	i	i
N#Cc1c(NC(=O)CSc2ccccn2)oc(-c2ccccc2)c1-c1ccccc1	i	i	i	i	x	x
CN(Cc1ccccc1)c1ccc(C(CC(N)=O)NC(=O)c2ccc(Br)cc2)cc1[N+](=O)[O-] (centres undefined)	-6.53*	25*	i	i	70.2%*	i
Nc1ncncc1-c1ccc([N+](=O)[O-])cc1	i	i	i	i	x	x
Cc1ccc(NC(=O)c2nc3nccc(C)n3n2)cc1S(=O)(=O)N1CCCCC1	x	x	x	i	x	x
COc1ccc(N=Cc2cc(Cc3ccccc3Cl)cc([N+](=O)[O-])c2O)cc1OC	-5.97*	i	i	i	i	i
O=C(Nc1nc(-c2cccnc2)cs1)c1ccccc1[N+](=O)[O-]	i	i	i	i	x	x
O=C(NNC(=O)c1cccc(S(=O)(=O)N2CCN(c3ccccc3)CC2)c1)c1ccc(Cl)cc1	-5.4*	i	i	i	i	i
O=c1c2cc(Br)ccc2nc(-c2ccc([N+](=O)[O-])cc2)n1O	-6.3*	i	i	i	37.5%*	i
CCOc1ccc(C(=O)C(CCC(CN(C)C)C(=O)c2ccc(OCC)cc2)CN(C)C)cc1 (centres undefined)	x	x	x	i	x	x
Cc1ccc(/C=C2\SC(=S)N(c3c(C)n(C)n(-c4ccccc4)c3=O)C2=O)cc1	-5.36*	i	i	i	59.9%*	i
CC1CCC(NC(=O)c2ccc(NC3=NC4CS(=O)(=O)CC4S3)cc2)CC1 (centres undefined)	-5.99*	i	i	i	33.9%*	i
CN1CCc2c(sc(N)c2C(=O)O)C1	i	i	i	i	x	x
C=C(C)c1cccc(C(C)(C)NC(=O)N2CCC(C(N)=O)CC2)c1	i	i	i	i	x	x
CCOc1ccc(N/N=C(/C#N)C(N)=O)cc1	i	i	i	i	x	x
Cc1ccc(NC(=O)CN(c2ccccc2)S(=O)(=O)N(C)C)cc1	i	i	i	i	x	x
COc1ccc(C2(CNC(=O)c3cc([N+](=O)[O-])cc([N+](=O)[O-])c3)CCCC2)cc1OC	i	i	i	i	x	x
O=Cc1c(N2CCCCC2)nc2ccccn2c1=O	i	i	i	i	x	x
Cn1c(=O)c2c(nc(SCC(=O)N3CCCCCC3)n2C)n(C)c1=O	-5.74*	i	i	i	i	i
CC(=O)Oc1ccc(C(=O)Nc2ccc(S(=O)(=O)NCC3CCCO3)cc2)cc1 (centres undefined)	-5.11*	i	i	i	70.1%*	i
CCN(C(=O)COC(=O)c1ccccc1Cc1ccccc1)C1CCS(=O)(=O)C1 (centres undefined)	i	i	i	i	x	x
CCOC(=O)c1cccc(NC(=O)CSc2nnc(C)n2Cc2ccccc2)c1	-6.9*	i	i	i	66.2%*	i
Cc1ccnc(NS(=O)(=O)c2ccc(NC(=O)c3ccc(S(=O)(=O)N4CC(C)OC(C)C4)cc3)cc2)n1 (centres undefined)	i	i	i	i	x	x
